Among the data in PMC7862700, “An all-to-all approach to the identification of sequence-specific readers for epigenetic DNA modifications on cytosine” are binding signal values, retold here.

Holding throughout (experiment): DAPPL (digital affinity profiling via proximity ligation, sequencing); 10 mM Tris-HCl pH 7.5, 50 mM NaCl, 1 mM DTT, 4% glycerol, room temperature, 30 min; GST-TFs on glutathione beads, 16-mer random dsDNA library, 0.1% formaldehyde crosslink after washing; high values mean tight binding
What all share (conditions): protein: recombinant; tags: N-terminal GST; dsDNA, one strand shown

One assay has as its target T1, FLI1 (Homo sapiens, UniProt Q01543 1-452).
T1 sequence: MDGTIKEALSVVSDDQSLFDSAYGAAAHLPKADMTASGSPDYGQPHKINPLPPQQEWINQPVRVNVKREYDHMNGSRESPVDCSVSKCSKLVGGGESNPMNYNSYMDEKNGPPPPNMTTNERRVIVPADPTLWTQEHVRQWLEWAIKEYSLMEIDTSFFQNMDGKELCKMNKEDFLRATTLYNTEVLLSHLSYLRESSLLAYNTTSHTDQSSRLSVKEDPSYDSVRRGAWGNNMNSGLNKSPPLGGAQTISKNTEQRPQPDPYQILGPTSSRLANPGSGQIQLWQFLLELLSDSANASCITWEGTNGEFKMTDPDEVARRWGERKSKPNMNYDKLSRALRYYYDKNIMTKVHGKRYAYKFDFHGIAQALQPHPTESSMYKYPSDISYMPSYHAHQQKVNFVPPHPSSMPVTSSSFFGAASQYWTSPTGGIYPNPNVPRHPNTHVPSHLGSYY
Summed up: (§1)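 Human transcription factors were made in yeast as GST fusions, captured on glutathione beads and barcoded with DNA. With a tag-only sample included, the pool was incubated with 200 nmole of a random double-stranded 16-mer DNA library in Tris/NaCl/DTT/glycerol buffer at room temperature for 30 min, then crosslinked with 0.1% formaldehyde after washing, ligated by proximity, amplified and sequenced. For binding signal, each hexamer's read frequency for a factor is divided by its frequency for the tag-only sample.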

Another assay addresses T2, ELK1 (Homo sapiens, UniProt P19419 1-428).
T2 sequence: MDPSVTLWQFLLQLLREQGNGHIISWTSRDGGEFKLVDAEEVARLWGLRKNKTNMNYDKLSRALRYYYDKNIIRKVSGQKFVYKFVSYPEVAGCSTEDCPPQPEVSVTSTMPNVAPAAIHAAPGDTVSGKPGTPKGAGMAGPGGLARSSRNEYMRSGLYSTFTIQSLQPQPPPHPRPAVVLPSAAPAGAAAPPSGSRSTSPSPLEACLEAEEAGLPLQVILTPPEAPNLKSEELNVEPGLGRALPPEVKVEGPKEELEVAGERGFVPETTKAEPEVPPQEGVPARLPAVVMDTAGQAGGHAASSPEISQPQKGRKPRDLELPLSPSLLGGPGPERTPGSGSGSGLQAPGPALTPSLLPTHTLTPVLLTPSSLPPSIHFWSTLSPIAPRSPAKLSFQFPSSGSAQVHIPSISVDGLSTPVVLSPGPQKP
The gist of the method:
as §1

Another assay has as its target T3, GABPA (Homo sapiens, UniProt Q06546 1-454).
T3 sequence: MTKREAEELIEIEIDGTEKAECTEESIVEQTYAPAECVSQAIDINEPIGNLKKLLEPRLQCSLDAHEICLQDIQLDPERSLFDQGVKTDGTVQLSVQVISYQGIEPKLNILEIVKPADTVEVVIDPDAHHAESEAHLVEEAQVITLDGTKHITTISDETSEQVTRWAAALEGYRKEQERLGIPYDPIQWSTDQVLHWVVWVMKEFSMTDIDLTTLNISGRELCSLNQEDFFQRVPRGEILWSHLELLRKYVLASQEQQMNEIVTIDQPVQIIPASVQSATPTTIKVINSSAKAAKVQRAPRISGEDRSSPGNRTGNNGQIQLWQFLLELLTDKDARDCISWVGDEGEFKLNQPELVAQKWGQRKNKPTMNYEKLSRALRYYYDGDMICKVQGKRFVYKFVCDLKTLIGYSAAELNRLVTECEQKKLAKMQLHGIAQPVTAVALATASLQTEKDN
Summed up: as §1

A further assay addresses T4, ERG (Homo sapiens, UniProt P11308 1-479).
T4 sequence: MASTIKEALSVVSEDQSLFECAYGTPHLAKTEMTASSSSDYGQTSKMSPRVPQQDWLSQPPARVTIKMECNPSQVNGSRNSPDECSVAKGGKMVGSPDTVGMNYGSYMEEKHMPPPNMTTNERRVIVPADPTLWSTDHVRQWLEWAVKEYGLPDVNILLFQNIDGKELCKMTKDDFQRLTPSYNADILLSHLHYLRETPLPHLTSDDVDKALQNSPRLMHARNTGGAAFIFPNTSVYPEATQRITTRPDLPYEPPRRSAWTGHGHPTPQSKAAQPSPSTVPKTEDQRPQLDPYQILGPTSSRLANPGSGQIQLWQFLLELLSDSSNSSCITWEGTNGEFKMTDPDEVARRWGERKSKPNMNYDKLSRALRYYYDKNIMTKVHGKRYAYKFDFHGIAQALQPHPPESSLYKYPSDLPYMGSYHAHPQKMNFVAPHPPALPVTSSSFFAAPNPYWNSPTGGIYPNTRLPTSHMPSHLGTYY
The gist of the method: as §1

For a further assay, the target named is ELF1 (Homo sapiens, UniProt P32519 1-619). Summed up:
as §1

Another assay has as its target T5, EHF (Homo sapiens, UniProt Q9NZC4 1-300).
T5 sequence: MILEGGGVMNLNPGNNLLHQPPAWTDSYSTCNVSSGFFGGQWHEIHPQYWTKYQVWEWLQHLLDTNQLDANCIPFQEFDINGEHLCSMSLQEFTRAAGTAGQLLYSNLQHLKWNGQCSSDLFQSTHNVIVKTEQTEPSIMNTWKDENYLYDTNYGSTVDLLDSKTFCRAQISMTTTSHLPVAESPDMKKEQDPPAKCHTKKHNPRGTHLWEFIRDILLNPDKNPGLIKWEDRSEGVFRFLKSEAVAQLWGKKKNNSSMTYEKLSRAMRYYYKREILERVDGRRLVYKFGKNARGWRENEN
Summed up:
as §1

Another assay concerns the target SPIB (Homo sapiens, UniProt Q01892 1-262). Summed up:
as §1

In a further assay the target is T6, ELK3 (Homo sapiens, UniProt P41970 1-407).
T6 sequence: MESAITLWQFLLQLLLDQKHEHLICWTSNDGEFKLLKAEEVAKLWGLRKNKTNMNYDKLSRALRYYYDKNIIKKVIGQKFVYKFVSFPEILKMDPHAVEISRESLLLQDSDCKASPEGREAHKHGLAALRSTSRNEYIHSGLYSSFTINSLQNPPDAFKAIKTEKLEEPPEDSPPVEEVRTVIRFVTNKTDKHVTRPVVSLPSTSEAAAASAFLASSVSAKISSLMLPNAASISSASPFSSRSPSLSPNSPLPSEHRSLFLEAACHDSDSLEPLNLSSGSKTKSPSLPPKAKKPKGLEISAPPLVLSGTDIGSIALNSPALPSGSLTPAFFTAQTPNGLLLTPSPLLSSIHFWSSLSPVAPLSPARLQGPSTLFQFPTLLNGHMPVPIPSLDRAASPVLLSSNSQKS
Summed up:
as §1

The target of a further assay is T7, SPIC (Homo sapiens, UniProt Q8N5J4 1-248).
T7 sequence: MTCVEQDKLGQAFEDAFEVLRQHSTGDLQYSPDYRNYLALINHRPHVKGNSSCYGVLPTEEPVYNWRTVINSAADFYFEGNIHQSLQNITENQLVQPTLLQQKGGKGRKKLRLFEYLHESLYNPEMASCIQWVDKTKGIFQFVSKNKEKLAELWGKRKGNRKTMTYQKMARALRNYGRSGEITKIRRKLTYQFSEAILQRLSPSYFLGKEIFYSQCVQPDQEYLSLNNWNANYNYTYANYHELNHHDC
Summed up:
as §1

The target of the next assay is ELF4 (Homo sapiens, UniProt Q99607 1-663). The gist of the method:
as §1

Chain of ELF4 (Q99607 whole entry): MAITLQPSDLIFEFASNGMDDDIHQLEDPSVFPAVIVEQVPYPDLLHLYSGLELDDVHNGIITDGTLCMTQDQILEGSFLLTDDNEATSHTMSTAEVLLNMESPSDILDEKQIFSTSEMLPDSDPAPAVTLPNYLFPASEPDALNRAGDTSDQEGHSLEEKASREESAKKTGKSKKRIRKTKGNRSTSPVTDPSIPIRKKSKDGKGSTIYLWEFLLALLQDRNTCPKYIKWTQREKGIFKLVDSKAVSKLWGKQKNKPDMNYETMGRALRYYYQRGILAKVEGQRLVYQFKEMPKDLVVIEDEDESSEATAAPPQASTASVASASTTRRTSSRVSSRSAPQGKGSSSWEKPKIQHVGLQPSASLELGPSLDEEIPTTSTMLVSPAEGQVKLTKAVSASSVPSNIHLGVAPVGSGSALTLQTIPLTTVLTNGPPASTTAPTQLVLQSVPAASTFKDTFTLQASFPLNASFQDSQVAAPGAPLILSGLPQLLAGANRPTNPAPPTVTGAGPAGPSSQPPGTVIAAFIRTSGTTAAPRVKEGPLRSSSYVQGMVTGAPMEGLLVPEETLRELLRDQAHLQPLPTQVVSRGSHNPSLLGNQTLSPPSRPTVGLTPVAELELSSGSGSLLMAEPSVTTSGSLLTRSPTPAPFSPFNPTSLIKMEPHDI
Chain of ELF1 (P32519 whole entry): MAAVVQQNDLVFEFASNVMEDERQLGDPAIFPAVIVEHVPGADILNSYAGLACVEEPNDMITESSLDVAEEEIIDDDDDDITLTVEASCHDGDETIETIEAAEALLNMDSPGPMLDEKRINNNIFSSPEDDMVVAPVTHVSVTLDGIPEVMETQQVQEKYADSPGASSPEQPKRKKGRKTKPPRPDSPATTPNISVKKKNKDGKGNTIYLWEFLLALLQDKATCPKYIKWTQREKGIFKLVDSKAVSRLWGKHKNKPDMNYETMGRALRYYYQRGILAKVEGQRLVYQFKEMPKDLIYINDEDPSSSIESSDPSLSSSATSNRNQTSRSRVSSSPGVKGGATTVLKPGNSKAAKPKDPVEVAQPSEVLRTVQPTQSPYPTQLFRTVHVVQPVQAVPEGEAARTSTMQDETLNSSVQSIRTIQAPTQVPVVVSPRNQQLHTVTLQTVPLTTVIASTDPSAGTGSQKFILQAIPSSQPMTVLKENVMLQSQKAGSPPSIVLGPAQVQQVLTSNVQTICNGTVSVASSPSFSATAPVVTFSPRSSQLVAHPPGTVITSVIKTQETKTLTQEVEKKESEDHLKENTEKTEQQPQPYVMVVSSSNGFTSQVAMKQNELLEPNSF
Chain of SPIB (Q01892 whole entry): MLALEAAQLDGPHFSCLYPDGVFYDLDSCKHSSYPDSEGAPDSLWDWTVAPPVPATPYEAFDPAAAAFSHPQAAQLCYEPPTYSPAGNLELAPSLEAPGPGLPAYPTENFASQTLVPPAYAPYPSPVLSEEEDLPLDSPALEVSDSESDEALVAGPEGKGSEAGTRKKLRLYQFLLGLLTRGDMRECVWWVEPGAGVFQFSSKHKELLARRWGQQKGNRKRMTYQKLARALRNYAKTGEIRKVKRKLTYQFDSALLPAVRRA

ACCCCT: the binding signal with FLI1 was 1.11 fold enrichment (6-mer frequency, TF over GST control); with ELK1, 1.07 fold enrichment (6-mer frequency, TF over GST control); in the assay with GABPA, 1.04 fold enrichment (6-mer frequency, TF over GST control); with ERG, 1.01 fold enrichment (6-mer frequency, TF over GST control); with ELF1, 1.16 fold enrichment (6-mer frequency, TF over GST control); in the assay with EHF it was 1.09 fold enrichment (6-mer frequency, TF over GST control). In addition, the binding signal with SPIB is 1.08 fold enrichment (6-mer frequency, TF over GST control); with ELK3, 1.08 fold enrichment (6-mer frequency, TF over GST control); in the assay with SPIC, 1.05 fold enrichment (6-mer frequency, TF over GST control); with ELF4 it was 1.09 fold enrichment (6-mer frequency, TF over GST control).
